Screening results (PubChem)
Only some compounds are listed: those with a hit (about 19% of all), similar ones and a draw of the others.
HT1080 IDH1KD tx: toxicity to HT-1080 IDH1 knockdown cells (counter line); HT-1080 IDH1 knockdown viability, ATP luminescence, 48 h; 360,000 tested, 2% active; Potency, µM (titrated, usually from 46.1 µM), inactives show at the top dose activity, negative = toxicity, hits mostly cytotoxic;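 further: potency means the concentration at half of the fitted maximal effect; 0% = DMSO wells and -100% = cell-free medium wells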
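Using the IDH1-knockdown HT-1080 line run in the same batch and compound series as the NT line, viability after 48 h at 37 °C was determined by CellTiter-Glo luminescence and expressed as % activity.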
IL-1B inflam inh: inflammasome signaling inhibition, IL-1 beta readout; AID 743279; activity change, % at 57.5 µM; THP-1 LPS/ATP IL-1B secretion, AlphaLISA, 16 h; stronger effect = lower value; 360,000 tested, 4.7% active; in the data active means activity change below about -50%; inconclusive means mostly about -30% to -49%
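Secreted IL-1B measured by AlphaLISA bead assay after 16 h compound exposure of THP-1 cells; compounds (final up to 57.5 uM) added 1 h before LPS (250 ng/mL) and ATP (1.25 mM) stimulation; lower signal means less secretion.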
DT40 TDP1 no CPT: qHTS for Inhibitors of human tyrosyl-DNA phosphodiesterase 1 (TDP1): qHTS in cells in absence of CPT. DT40 Tdp1-/- hTDP1 cells, no CPT, ATP luminescence, 48 h. Potency, µM (highest dose often 46.2 µM), without a hit: top-dose activity change, negative = growth inhibition, most hits filed as inhibitors. 420,000 tested, 15% active; further: potency means the concentration at half of the fitted maximal effect; nearly all actives have a fitted effect of over 55% in size
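Camptothecin absent (DMSO only). Human TDP1-complemented DT40 knockout cells, 400 cells/well, 37 °C for minimum 48 hr; ATP measured via CellTiter-Glo, 30 min dark incubation, luminescence.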
TDP1 cell CPT: DT40-hTDP1 cell growth loss with CPT. chicken DT40 Tdp1-/-;hTDP1 cells + 20 nM CPT, ATP luminescence, 48 h. Potency, µM (titrated, usually from 46.2 µM), without a hit: at the highest dose activity change, negative = growth inhibition, actives largely listed as inhibitors. 420,000 tested, 12% active. AID 686979; further: potency means the concentration at half of the fitted maximal effect; nearly all actives have a fitted effect of over 55% in size
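Chicken DT40 Tdp1-/- cells complemented with human TDP1, 400 cells/well, exposed to compounds plus 20 nM camptothecin for at least 48 h at 37 C; viability read as ATP content by CellTiter-Glo luminescence.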
HT1080-NT tox: kills 2HG-producing HT-1080-NT fibrosarcoma cells. HT-1080-NT fibrosarcoma viability, CellTiter-Glo ATP luminescence, 48 h. Potency, µM (titrated, usually from 46.1 µM), for inactives: top-dose activity, negative = less viability, most hits filed as cytotoxic. 360,000 tested, 1.6% active. AID 686970;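 further: NT is the 2HG producing partner of a matched IDH1 knockdown line; potency means the concentration at half of the fitted maximal effect; 0% = DMSO-treated cells and -100% = media-only wells without cells; nearly all actives have a fitted effect of over 55% in size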
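Viability by CellTiter-Glo luminescence after 48 h compound exposure at 37C of HT-1080-NT cells (750/well, RPMI, 5% FBS). % activity scaled between DMSO wells and medium-only wells, then curve-fitted and categorized by curve class.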
* marks the source's active call; other numbers are inactive results; u = inconclusive; x = no result shown; ! = not active in a repeat; [ ] = another dose, or the depositor's remark. Unless noted, the call rests on the fitted dose curve; in most records, active means well fitted curve in the direction sought with a large enough effect; inconclusive means small, poorly fitted or top-dose-only effect, or another doubt; inactive means no such curve, though single readings can be large; an effect the other way counts as inactive or inconclusive. Unless noted, on the % scale 0 is the no-effect control and ±100 the full control effect.

SMILES	HT1080 IDH1KD tx	IL-1B inflam inh	DT40 TDP1 no CPT	TDP1 cell CPT	HT1080-NT tox
O=C(Nc1cccc2ccccc12)c1nn(C23CC4CC(CC(C4)C2)C3)cc1Br	2%	-3	16µM*	23µM*	2%
Cc1ccc(-n2c(-c3cccs3)nc3ccccc3c2=O)cc1	9%	-22	12µM*	9.2µM*	12%
CCOP(=O)(Cc1cc(C(C)=O)c(C)o1)OCC	-4%	-27	-12%	-17%	-3%
COC(=O)C1=C(c2ccccc2)C[C@@H]2CC[C@H]1N2C(=O)NCC1CC1	8%	34	u	u	3%
N#CC1c2ccccc2-n2nncc2CN1C(=O)CCc1ccccc1 (centres undefined)	2%	-4	10µM*	15µM*	4%
COc1ccc2ccc(O)c(CN3CC=C(c4ccccc4)CC3)c2c1	-4%	-16	18µM*	u	-4%
Cc1ccc2c(c1)C1CN(C)CCC1N2C(=O)c1cccs1 (centres undefined)	-1%	-8	-1%	19%	3%
COc1ccccc1N1CCN(S(=O)(=O)c2ccc3c(c2)oc(=O)n3C)CC1	2%	-12	u	-3%	3%
CCN(CC)C1=NC(=[N+](CC)CC)c2ccccc21	13µM*	u	0.41µM*	0.65µM*	u
C=CCCC[C@@H]1OC(=O)CNC(=O)C([C@@H](C)CC)NC(=O)[C@@H]2CCCN2C(=O)C([C@@H](C)CC)OC(=O)[C@H](Cc2ccccc2)N(C)C(=O)[C@H](C(C)C)NC(=O)C1(C)C (some centres undefined)	u	-52*	16µM*	13µM*	u
COc1ccc(CN2Cc3cnnn3-c3ccccc3C2c2ccccc2)cc1 (centres undefined)	u	6	16µM*	16µM*	u
CCOP(=S)(OCC)O/N=C(\C#N)c1ccccc1	x	x	-28%	-1%	x
COc1cc2c(c(OC)c1OC)-c1ccc(O)cc1C(NC(C)=O)CC2 (centres undefined)	u	67	0.18µM*	0.21µM*	u
CC(Cc1ccccc1)NC(=O)/C=C/C(=O)O (centres undefined)	20%	-5	-5%	11%	26%
CC(C)[C@@]1(NC(=O)[C@H]2CC3c4cccc5[nH]cc(c45)C[C@H]3N(C)C2)O[C@@]2(O)C3CCCN3C(=O)[C@@H](Cc3ccccc3)N2C1=O (some centres undefined)	x	x	15µM*	15µM*	x
CN1C(=O)CN=C(c2ccc[nH]2)c2cc(Cl)ccc21 (tested in a mixture with another compound)	-16%	-1	1.3µM*	1.6µM*	-14%
Cc1ccc(Cn2c(NCCCn3ccnc3)nc3c2c(=O)n(C)c(=O)n3C)cc1	-7%	-14	u	u	-7%
CC(C)CN1CC[C@@]2(CCCN(C(=O)c3ccncc3)C2)C1	x	x	0%	14%	x
Cc1cc(C(=O)Nc2sc3c(c2C#N)CCC3)no1	u	0	u	u	10µM*
N[C@@]1(C(=O)O)CC[C@H](C(=O)O)C1	x	x	-17%	-18%	x
CC(C)NC(=O)N1CCCC2(CCN(C(=O)Oc3ccccc3)CC2)C1	x	x	u	-21%	x
COC(=O)C1=C(c2cc3ccccc3o2)C[C@@H]2CC[C@H]1N2C(=O)N1CCC(C)CC1	-19%	-1	2.9µM*	4.6µM*	-14%
COC1=CC(=O)[C@]2(C=C1OC)OC[C@@H]1Oc3c(ccc4c3C=CC(C)(C)O4)C(=O)[C@@H]12	-10%	-4	0.21µM*	0.29µM*	-19%
OCCCBr	x	x	0%[92.5 µM]	5%[92.5 µM]	x
CC(C)COP(=O)(c1ccc(N(C)C)cc1)C(Nc1ccccc1)c1ccccc1 (centres undefined)	-6%	-3	29µM*	u	-12%
SMILES	HT1080 IDH1KD tx	IL-1B inflam inh	DT40 TDP1 no CPT	TDP1 cell CPT	HT1080-NT tox
COc1ccc(C(=O)Nc2ccc(-c3cc(C(F)(F)F)nn3-c3ccccc3)cc2)cc1OC	x	x	13µM*	18µM*	x
N#CCCn1cc(C(=O)O)c(-c2cccc([N+](=O)[O-])c2)n1	5%	-13	-21%	11%	8%
O=C(CN1CCCCC1)c1ccccc1Cl	0%	12	-7%	-13%	0%
COC1CC(C)C(OC)c2cc(O)cc(c2O)NC(=O)C(C)=CC=CC(C)C(OC(N)=O)C(C)=CC(C)C1OC (centres undefined)	23µM*	-101*	0.15µM*	0.092µM*	-21%
O=C(NCc1ccccc1)Oc1cccc(Cl)c1	-3%	0	16µM*	u	-10%
CCCCOP(=O)(CN1CCOCC1)OCCCC	11%	12	-12%	-30%	2%
CN1C[C@H](C(=O)N[C@]2(C)O[C@@]3(O)[C@@H]4CCCN4C(=O)[C@H](Cc4ccccc4)N3C2=O)CC2c3cccc4[nH]cc(c34)C[C@H]21 (some centres undefined)	u	-15	18µM*!	u	u
Nc1c(C(=O)NCCN2CCOCC2)c2nc3ccccc3nc2n1Cc1ccco1	-12%	-24	15µM*	u	-4%
COc1ccc(NC(=O)CCc2nc(C3=CCN(Cc4cccc(C)c4)CC3)no2)c(OC)c1	x	x	12µM*	16µM*	x
O=C(CN1CCOCC1)c1cccc([N+](=O)[O-])c1	x	x	-12%	-9%	x
CC(=O)OC1(c2ccccc2)CCN(CCc2ccccc2)CC1	x	x	22µM*	u	x
CCN(CC)CCc1c[nH]c2ccccc12	x	x	-18%[166 µM]	-15%[166 µM]	x
COC12CCC3(CC1C(C)(O)C(C)(C)C)[C@H]1Cc4ccc(OC5OC(C(=O)O)[C@@H](O)C(O)[C@H]5O)c5c4[C@@]3(CCN1CC1CC1)C2O5 (some centres undefined)	1%	-5	-5%	2%	2%
O=C1N[C@H](Cc2ccccc2)C(=O)N2[C@@H]3[C@H](C[C@@H]12)c1ccccc1N3OOSc1ccccc1	-15%	0	18µM*	16µM*	-1%
Cc1ccc2c(c1)c(C1=c3ccccc3=NC1=O)c(O)n2C	-4%	-15	2.1µM*	4.6µM*	0%
C=CCOC(=O)COc1cc(C)cc2oc(=O)c3c(c12)CCC3	-7%	-24	-7%	-6%	-6%
COc1ccc(S(=O)(=O)Nc2ccccc2OC)cc1N=Nc1c(O)[nH]c(=S)[nH]c1=O	12µM*	0	u	u	15µM*
COc1ccc2c(c1OC)C(=O)O[C@@H]2C1c2cc3c(cc2CCN1C)OCO3 (some centres undefined)	x	x	-13%	4%	x
CC(C)N1C(=O)c2ccccc2NS1(=O)=O	x	x	-7%	6%	x
O=C(OC1Cc2c(O)cc(O)cc2OC1c1cc(O)c(O)c(O)c1)c1cc(O)c(O)c(O)c1 (centres undefined)	x	x	u	-11%	x
Cc1cc(=O)oc2cc(Oc3ccc([N+](=O)[O-])cc3C(F)(F)F)ccc12	-17%	-5	u	u	-10%
